Reference: ChEMBL document CHEMBL3988442, “University of Dundee, Small-Polar-MMV Screening Library” (2021)
The whole screen tested about 53,000 compounds, of which about 900 (1.7%) showed an effect of 50% or more. Shown is part of a subset that was picked to be rich in strong results.

Each compound was assayed on Mycobacterium tuberculosis (assay: Cornell - Phenotypic assay to identify agents that inhibit growth of Mycobacterium tuberculosis). Settings: 10 mM as filed; unlikely as a test dose.
Assay type: functional
Parameters: scale not given: direction of the effect not stated beside the values

SMILES	Percent Effect [%]
Cc1cn([C@@H]2CC3(CCNCC3)OC[C@@]2(C)O)c(=O)[nH]c1=O	56.73
COCC1CCN(c2nc(C(C)(C)C)nc3c2cnn3C)C1 (centres undefined)	57.26
CO[C@@H]1CC[C@@H](NS(=O)(=O)c2cn(C)nc2C)[C@H]1O	50.32
COc1ccc(C2SCC(=O)Nc3n[nH]cc32)c(OC)c1OC (centres undefined)	-14.08
Clc1ccc(N2CCN(CCCN3CCCCC3)CC2)nc1	25.77
CN1CCC(NC(=O)Nc2ccc(F)c(-n3cccc3)c2)C1=O (centres undefined)	84.66
CC(C)NC(=O)[C@@]12CCO[C@@H]1CCN(Cc1ccc3c(c1)OCO3)C2.O=C(O)C(F)(F)F	-5.39
CC(C)c1nc(-c2cc(C(=O)N3CCN(C)CC3)c3ccccn23)cs1.O=C(O)C(F)(F)F	-33.65
Cc1cs/c(=N/C(=O)c2csc(NCC(C)C)n2)[nH]1	104.8
O=C1CCC(C(=O)Nc2ccc(=O)n(Cc3ccccc3Cl)c2)N1 (centres undefined)	-13.24
O=C(Cc1ccncc1)N(CCO)CCSc1ccc(Cl)cc1	12.99
Nc1nonc1C(=O)N1Cc2ccccc2OC2(CCOCC2)C1	-22.02
COCCn1ccc2c(C(=O)O)cccc21	17.17
CCOc1ccc(NC(=O)NCCS(=O)(=O)CC)cc1C	60.38
Cc1cc(C)n(C2CN(Cc3noc(-c4ccccc4)n3)C2)n1	16.77
COc1cccc(N2CCC(N3C[C@@H](NC(C)=O)[C@H](C(C)C)C3)CC2)c1	34.03
CCOC(=O)CN1CC(c2nc(-c3ccsc3)no2)C1.O=C(O)C(=O)O	51.67
O=C(c1ccc(COc2ccccc2Cl)o1)N1N=CCC1(O)C(F)(F)F (centres undefined)	1.91
Cc1cc(N2CCCC2Cn2nc(C)cc2C)n2ncnc2n1 (centres undefined)	-13.82
CSCC[C@@H](CO)Nc1nc(-c2ccccn2)nc2c1c(C)nn2C	2.174
Cc1ccoc1C(=O)NC1CCN(Cc2ccccc2C#N)CC1	-4.356
Cc1nc(NCC2CCOCC2)cc(C2CCN2S(C)(=O)=O)n1 (centres undefined)	10.58
COCC(=O)N1CCCCC1c1ccncn1 (centres undefined)	-40.59
CN1C(=O)COc2cc(NC(=O)CCc3nc4cccnc4[nH]3)ccc21	11.88
COCCC(=O)NCc1ccc(-c2ccccc2C(=O)O)cn1	57.39
Cc1cc(C)nc(Nc2nccnc2C2CCCN(CCO)C2)n1 (centres undefined)	54.85

SMILES	Percent Effect [%]
CCCc1ccc(C(C)Nc2ncnc3c2CCNC3)cc1 (centres undefined)	32.1
CCNC(c1ccc(CC)cc1)c1cccnc1 (centres undefined)	-41.16
Cn1cc(NC(=O)N2CCC(c3ccccc3)CC2)ccc1=O	23.03
Cc1cnn(CC2CCCN2CCc2nc3ccccc3c(=O)[nH]2)c1 (centres undefined)	106.5
CN1CC(=O)N(c2ccsc2)CC12CCN(S(=O)(=O)c1ccccc1)C2.O=C(O)C(F)(F)F (centres undefined)	4.283
CC(=O)N1CCC(Cc2cccc(-c3ccnn3C)n2)CC1	35.75
Cc1ocnc1CNC(=O)Nc1ccc(N2CCOC(C)C2)cc1 (centres undefined)	104
Cc1cnc(C(=O)N2CCCC3(CCN(c4cnn(C)c4)C3=O)C2)cn1 (centres undefined)	-8.899
Cc1nc(O)cc(C2(C)CCCNC2)n1.Cl (centres undefined)	37.37
COc1ccccc1-c1nnc2n1NC(N)=C(C#N)S2	6.444
c1ccc2oc(CCCN3CCCCC3Cn3cncn3)nc2c1 (centres undefined)	60.48
COCC1CCN(C(=O)c2cn(Cc3cccc(C(F)(F)F)c3)nn2)C1 (centres undefined)	30.37
C[C@@H]1CN(C2CCN(c3ccccc3F)CC2)C[C@]1(C)O	-0.763
Cc1cc(O)nc(C2CN(CCO)CCO2)n1 (centres undefined)	-14.9
Cc1cc(-c2ccc(=O)n(CCNC(=O)C3CCCCC3)n2)c(C)o1	6.455
COc1ccccc1C1(CNc2nnc(C)c(C)c2C#N)CCOCC1	-5.763
Cn1nccc1-c1ccc2nc(C3CCN(CC4CC4)CC3)nn2c1.O=C(O)C(F)(F)F.O=C(O)C(F)(F)F	-10.01
Cc1ccc(CSc2nc(N)cc(NCC(=O)N3CCNCC3)n2)cc1	-47.88
O=C1CC(N2CCN(c3ccc(O)cc3)CC2)C(=O)N1Cc1cccs1 (centres undefined)	104.3
Cc1csc(CN(C)c2cc(C)nc3c(C)c(C)nn23)n1	39.72
COc1cccc2c1OCC(Cc1ccc(N)nc1C)C2 (centres undefined)	28.19
Cc1cnn(CCNCc2nnc(C3CC3)o2)c1	-12.52
Cc1nc(CCN2CCC(Oc3ccccc3F)CC2)cs1	0.3496
CC1CCN(c2ccc(C(=O)N3CCCC3c3ccc[nH]3)cn2)CC1 (centres undefined)	84.24
Nc1ncc(-c2ccc(NC(=O)[C@@H]3CCCCN3)cc2)cn1	-8.73
CC(Cc1ccco1)NS(=O)(=O)N1CCCCCC1 (centres undefined)	68.78

SMILES	Percent Effect [%]
CCOc1ccc(NC(C)=O)cc1S(=O)(=O)Nc1nccs1	7.151
O=C(NCC(O)c1ccoc1)Nc1cccs1 (centres undefined)	104.6
CCN1CC(C(=O)N(C)Cc2cc3cc(F)ccc3[nH]2)CC1=O (centres undefined)	42.66
CCC(CN1CCCC1)n1cncc1-c1cnn(Cc2ccccc2)c1.Cl (centres undefined)	36.43
Br.Cc1cccc(N(CC(=O)c2ccccc2)C2=NCCCCC2)c1	13.79
CNc1snc(C)c1C(=O)N1CCCC(n2cc(C)cn2)C1 (centres undefined)	-17.18
Nc1ncc(-c2ccc(C(F)(F)F)cc2)c(C2CCCNC2)n1 (centres undefined)	50.32
Cc1[nH]c2nc(CNc3ccccc3Cl)nn2c(=O)c1C	13.95
O=C(O)C(F)(F)F.O=C(O)C(F)(F)F.c1cncc(OC[C@@]23CCC[C@@H]2CN(CC2CCOCC2)C3)c1	-8.459
Cc1nc(CN(C)C2CCCN(c3ccccc3)C2)no1 (centres undefined)	-1.27
CC(C)N1CCC(Cc2cncc(-c3cccc(C(=O)O)c3)n2)CC1	-33.1
Cn1cccc1C(O)CNC(=O)c1ccc(F)c(F)c1 (centres undefined)	19.39
COCCc1noc(CNC(C)(CO)C2CCCCC2)n1 (centres undefined)	19.83
CNc1oc(-c2ccc(S(=O)(=O)N(C)C)o2)nc1C#N	17.81
CSCC[C@H](NC(=O)Cn1ccc2c(Br)cccc21)C(=O)O	5.043
COCC(=O)N1CCCC(C(=O)N(C)CCn2ccnc2C)C1 (centres undefined)	-64.71
COc1cc(Oc2ccc(C(N)=O)cn2)ccc1CN1CCCC1	6.938
CN1CCCN(CC(CC(=O)Nc2ccc(Cl)cc2)C(=O)O)CC1 (centres undefined)	27.51
Cn1cc(N2C(=O)CC[C@@H]3[C@H]2CCN3C(=O)c2cscn2)cn1.O=C(O)C(F)(F)F	15.97
O=C(O)C(F)(F)F.c1cnc(N2CCC3(CC2)CN(CC2CC2)c2ccccc23)nc1	32.03
CC(C)c1ncc2c(n1)CN(Cc1nc(-c3cccs3)no1)CC2	53.42
O=C(NCc1ccco1)[C@H]1C[C@@H]2CCN(c3ncccn3)C[C@H]2O1.O=C(O)C(F)(F)F	33.78
COc1ccc(-c2cn([C@H](CO)CC(C)C)nn2)cn1	26.72
O=C(Cc1ccn[nH]1)Nc1cncc(Br)c1O	104.6
CNC(=O)c1sc2ccccc2c1C1CCN(c2nc(C)cc(C)n2)C1 (centres undefined)	14.17
COc1cccc(NC(=O)C(C)Cn2cc(Cl)cn2)c1 (centres undefined)	52.64

SMILES	Percent Effect [%]
CCS(=O)(=O)N1CCc2c(cccc2NC(=O)NCCOC)C1	16.78
Cc1ccc(C(=O)NCc2ccnc(C3CCCOC3)n2)s1 (centres undefined)	2.557
CN(Cc1nnc(C2CC2)n1C)C1CCN(Cc2ccncc2)C1 (centres undefined)	-21.05
O[C@@H]1CN(c2cnc3ccccc3n2)CC[C@H]1c1ccc2c(c1)OCO2	102.9
CC1(C)OC(=O)N(CCOc2ccc(F)cc2)C1=O	15.77
O=C(CNc1ccc(OC2CCOC2)cc1)NCc1ccco1 (centres undefined)	37.67
CCCC(NC(=O)c1cscc1C)c1nnn[nH]1 (centres undefined)	-31.84
Cc1nc(NC2CCN(S(=O)(=O)c3ccccc3)CC2)[nH]c(=O)c1C	-2.855
CN(C)S(=O)(=O)N1CC(c2ccnc(Nc3ccccn3)n2)C1	25.46
Cc1cc(=O)[nH]c(-n2nc(-c3cccs3)cc2N)n1	98.99
CCCOc1ccc(Cl)cc1C(=O)N1CCC(n2cncn2)CC1	-8.806
COC(=O)c1sccc1S(=O)(=O)N1CCC(Oc2cnccn2)CC1	11.89
N[C@H]1CC[C@@H](n2cc(C(=O)NC3COc4ccccc43)nn2)CC1 (some centres undefined)	8.791
Cc1cnc(N2CCc3onc(COc4cccnc4)c3C2)nc1	-20.46
COCC1N(C(=O)Nc2ccccc2)[C@H]2CC[C@]1(O)CC2 (some centres undefined)	-35.59
CC(C)CCN1CCN(CC(=O)Nc2ccc3nsnc3c2)CC1	-1.569
Cc1cnn(CC2CCCN2C(=O)c2cccc(S(C)(=O)=O)c2)c1 (centres undefined)	1.06
CCN1CCN(S(=O)(=O)c2c[nH]c(C(C)C)n2)c2ccccc21	19.57
Cc1cc(-c2cc(F)ccc2C(=O)O)nc(C2CCCN(C)C2)n1 (centres undefined)	0.614
CN(C)C(=O)[C@@H]1CCO[C@@H]2CCN(CCc3ccccc3)C[C@@H]21.O=C(O)C(F)(F)F	4.406
Cc1csc(N2CCN(Cc3cccnc3)CC2C)n1 (centres undefined)	17.54
CCOC(=O)c1n[nH]cc1-c1cncn1CC(C)n1nc(C)cc1C (centres undefined)	-15.99
COCCN1CCCC(c2ncc(C(=O)N3CCOCC3)c(C)n2)C1 (centres undefined)	-5.414
Fc1ccc(CNCCn2cccn2)cc1F	-21.78
CCSc1ncccc1C(=O)NCc1ccc(N(C)C)cc1	4.638
O=C(NCc1cccnc1)[C@H]1C[C@@H]2CCN(c3ccncn3)C[C@H]2O1.O=C(O)C(F)(F)F.O=C(O)C(F)(F)F	15.26
